These results are taken from ChEMBL document CHEMBL3988442, “University of Dundee, Small-Polar-MMV Screening Library” (2021).

Assay [1] has as its target T1, Aspartate--tRNA(Asp/Asn) ligase (Mycobacterium tuberculosis (strain ATCC 25618 / H37Rv)) (UniProt P9WFW3). Further: in the data most compounds retested in dose-response had high values.
T1 sequence (whole entry): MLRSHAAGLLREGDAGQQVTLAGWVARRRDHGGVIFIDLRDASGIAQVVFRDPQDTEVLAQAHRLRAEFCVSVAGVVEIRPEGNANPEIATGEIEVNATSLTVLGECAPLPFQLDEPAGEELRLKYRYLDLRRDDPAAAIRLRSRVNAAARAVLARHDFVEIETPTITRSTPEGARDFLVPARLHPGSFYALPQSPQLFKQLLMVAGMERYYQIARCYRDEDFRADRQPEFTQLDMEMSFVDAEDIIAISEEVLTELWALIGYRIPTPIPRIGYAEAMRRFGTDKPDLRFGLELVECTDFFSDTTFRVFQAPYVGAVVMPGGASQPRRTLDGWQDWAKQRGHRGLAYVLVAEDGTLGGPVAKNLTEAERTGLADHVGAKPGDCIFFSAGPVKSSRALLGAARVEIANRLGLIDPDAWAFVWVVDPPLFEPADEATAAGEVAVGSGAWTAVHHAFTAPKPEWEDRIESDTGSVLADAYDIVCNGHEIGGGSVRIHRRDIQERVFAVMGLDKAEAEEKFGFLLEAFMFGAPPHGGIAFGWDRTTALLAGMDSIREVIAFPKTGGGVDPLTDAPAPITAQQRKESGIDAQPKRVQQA
Kind of assay: Assay for Asp RNA synthetase-1 from Mycobacterium tuberculosis. The assay is classed as functional. The note with it: 30 µM. Details: scale not given: direction of the effect not stated beside the values.

Assay [2] deals with Shiga toxin 2 (Escherichia coli O157:H7) (UniProt P09385+P09386). Nature of the assay: E. coli 0.157:H7 Shiga Toxin SOP - stx2 screening assay. Details: scale not given: direction of the effect not stated beside the values. The assay is classed as functional. The note with it: 30 µM.

For `Cc1nc(C)n(CC2CCCN(CCNC(=O)OC(C)(C)C)C2)n1` (stereo not drawn), the Percent Effect in assay [1] is -2.36%; in assay [2] it was 7.06%.

For the compound `CCc1nc(C2CCCN2CCCS(=O)(=O)c2ccccc2)no1` (stereo not drawn), the Percent Effect in assay [1] was -4.39%; in assay [2], -9.14%.

As for `CC(C)S(=O)(=O)N1CCC(c2cc3n(n2)[C@@H](C(F)(F)F)C[C@@H](C)N3)C1` (stereo partly drawn), the Percent Effect was -2.54% in assay [1] and -27.2% in assay [2].

Regarding `CSc1ccccc1CN1CCn2nc(CNC(C)=O)cc2C1`, the Percent Effect in assay [1] was 6.15%; in assay [2], -66.1%.

Regarding `CN(CCOc1cccc(CNC(=O)C2CC2)c1)C1CCOCC1`, the Percent Effect in assay [1] was -1.13%; in assay [2] it was -0.044%.

As for `O=C(Cc1ccc2c(c1)OCCO2)N1CCCC(n2ccnc2)C1` (stereo not drawn), the figures for the Percent Effect in assay [1] and in assay [2] were -4.41% and -18.9%, respectively.

With `Cc1ccc(NC2CCN(C(=O)c3cc[nH]n3)CC2)nn1`, the figures for the Percent Effect in assay [1] and in assay [2] were -1.83% and 18.1%, respectively.

With `Cc1cc(CN2CCN(C(C)c3nc(C4CC4)no3)CC2)no1` (stereo not drawn), the Percent Effect is 3.89% in assay [1] and -2.55% in assay [2].

On to `c1ccc(CNC2CCc3ncnn3C2)nc1` (stereo not drawn), for which the Percent Effect in assay [1] was -0.856%; in assay [2], -65.4%.

As to `CCn1c(CN2CCN(CC(N)=O)CC2)nc2c(F)cccc21`, the Percent Effect in assay [1] was -3.37%; in assay [2], 6.95%.

In the case of `O=C(CCc1cccs1)N1CCCCC1Cn1cccn1` (stereo not drawn), the Percent Effect is -2.77% in assay [1] and 1.06% in assay [2].

On to `Cc1cccc(CCC(=O)N2CCOCC2c2c(C)n[nH]c2C)c1` (stereo not drawn), for which the values for the Percent Effect in assay [1] and in assay [2] were 3.91% and -16.7%, respectively.

In the case of `CC(C)CN1C[C@H]2CCN(c3ncccn3)CC[C@H]2S1(=O)=O`, the Percent Effect in assay [1] was 2.71%; in assay [2] it was -33%.

In the case of `O=C(c1cnc(C2CC2)s1)N1CCCC(n2cccn2)C1` (stereo not drawn), the Percent Effect in assay [1] is -2.52%; in assay [2], 24.9%.

For `CCc1nc(C2CCCN2C(=O)CCc2cccs2)no1` (stereo not drawn), the Percent Effect was -0.641% in assay [1] and 24% in assay [2].

Consider `Cn1nc2c(cc1=O)CN(Cc1nnc(-c3ccco3)o1)CC2`, for which the results for the Percent Effect in assay [1] and in assay [2] were 15.6% and 2.57%, respectively.

Regarding `CCc1ncncc1C(=O)N1CCN(Cc2ccco2)CC1`, the Percent Effect came out at 3.68% in assay [1] and 8.73% in assay [2].

Regarding `Cc1occc1C(=O)N1CCC2(CCN(Cc3nccs3)C2)CC1`, the Percent Effect in assay [1] was 0.208%; in assay [2], -15.8%.

For the compound `CNS(=O)(=O)c1cccc(C(C)NCc2cccc(OC)c2)c1` (stereo not drawn), the Percent Effect in assay [1] is 0.915%; in assay [2], -24.3%.
